# Screen size: about 38,000 compounds; about 1,200 (3.2%) showed an effect of 50% or more. The median lay at about -58%. For the sample, strong results were picked, then their nearest neighbours and some compounds at random.
# System: Plasmodium falciparum
# Assay: Calibr Malaria Delayed Death Assay SOP
# Assay type: functional, organism-based
# Design: scale not given: in the data most compounds retested in dose-response had high values
# Settings: concentration 4.99e-06 (unit not given; other assays of the set use mol/L)
row,SMILES,Percent Effect [%]
1,Cc1cccc(N2CCOCC3(C2)CN(c2ccoc2)C(=O)CO3)n1.O=C(O)C(F)(F)F (centres undefined),65.62
2,Cn1cc(CN2CCn3cc(Cn4cccn4)nc3C2)cn1.O=C(O)C(F)(F)F,-116.7
3,COc1ccccc1C1CC(=O)Nc2c1c(=O)[nH]n2C(C)C (centres undefined),-127.8
4,c1ccc(CNc2ncc(CN3CCCN4CCC[C@H]4C3)cn2)cc1,-75.33
5,Cn1cnc(S(=O)(=O)NCCC(O)c2ccc3c(c2)OCO3)c1 (centres undefined),-141.1
6,O=C(CNC(=O)C1(c2ccc(F)cc2F)CCC1)Nc1ccccn1,-17.94
7,O=C1CCCN1Cc1nnc2n1CCCN(C(=O)c1ccco1)C2,-1.82
8,Cc1c(CN(C)c2cc(C3CCCNC3)ncn2)[nH]c2ccccc12 (centres undefined),11.41
9,CCN(CCN1CCOCC1)C(=O)c1cccnc1,-63.54
10,CCc1ncc2c(n1)CN(c1nccc(C3CCCC3)n1)C2,-48.7
11,CC(=O)N(c1ccc(C)cc1)c1nc(CN2CCCCC2C)cs1 (centres undefined),61.62
12,NC1(C(=O)NCC2CCCN(Cc3cccc4nonc34)C2)CCC1 (centres undefined),38.45
13,O=C(NC1CCCN(CCCc2ccccc2)C1)c1ccc(Cl)s1 (centres undefined),59.33
14,Cc1cccc(C2(NC(=O)CCN3C(=O)CCC3=O)CCCC2)c1,-32.71
15,Cc1cccc(CNC2CCCc3c2cnn3Cc2ccccc2)c1.Cl (centres undefined),64.5
16,CC(C)(C)c1cc2ncn(CCCN3CCCCC3CO)c(=O)c2s1 (centres undefined),-23.08
17,c1cc(CNCC2CNc3ccnn3C2)cc(Cn2cccn2)c1 (centres undefined),-27.88

row,SMILES,Percent Effect [%]
1,Cc1ccc(-c2cn[nH]c2C2CCCN(c3cc(N)ncn3)C2)cc1 (centres undefined),-38.82
2,Cc1cccc(C(C)C)c1NC(=O)NCCN(C(C)C)C(C)C,37.4
3,COCCN(C)C[C@@H]1CN(C(=O)c2ccc(SC)cc2)C[C@@H]1CO,-5.304
4,CCCN1CCC2(CC1)COc1ccccc1S(=O)(=O)N(CC1CC1)C2.O=C(O)C(F)(F)F,-32.31
5,CC(NC(=O)N1CCN(c2cccs2)CC1)c1ccncc1 (centres undefined),-36.24
6,CNCc1nc(-c2ccc3c(c2)OCO3)c[nH]1.Cl.Cl,-83.48
7,Cc1cc(C)c(-n2cccn2)c(CN2CCOCC(CN(C)C)C2)c1 (centres undefined),34.59
8,Cc1cc(N2CCCC(N(C)C)C2)n2nccc2n1 (centres undefined),-65.48
9,Cc1ccc(S(=O)(=O)N2CCC(S(=O)(=O)c3nncn3C)CC2)cc1C,-38.79
10,Cn1cnnc1CNC(=O)C1CCCN(Cc2cccc(F)c2)C1 (centres undefined),-147.7
11,Cc1nc(CN2CCCC(NCc3nc4ccccc4s3)C2)no1 (centres undefined),-31.98
12,CCCN(CCC)c1ncc(S(=O)(=O)c2ccccc2)c(N)n1,-11.95
13,CC(C)N(C)[C@@H]1CCN(S(C)(=O)=O)[C@H]1Cc1ccccc1,53.16
14,OC(CNc1nc(C2CCCC2)nc2c1CCNCC2)C(F)(F)F (centres undefined),63.72
15,CC(NC(=O)CSCC#N)c1ccccc1 (centres undefined),-131
16,O=C(NC1CC2(CCN(CCO)CC2)c2ccccc21)c1ccno1.O=C(O)C(F)(F)F (centres undefined),-16.34
17,O=C1CC2(CCN(CC3CC3)CC2)CN1Cc1cc(F)cc(F)c1,9.433

# — ChEMBL document CHEMBL3988442, “University of Dundee, Small-Polar-MMV Screening Library” (2021)
